Shown are actives, neighbours in structure and some others; about 19% of the full set was active somewhere.
KB-V1 MDR tox: qHTS assay for MDR1-selective chemotherapeutics: Primary screen using the drug-selected MDR subline cells KB-V1; AID 1347076, 2019; KB-V1 MDR cells viability, CellTiter-Glo, 72 h; Potency, µM (titrated, usually from 46.1 µM), usual class: cytotoxic; 400,000 compounds, 3.4% hits; further: nearly all actives have a fitted effect of over 60% in size
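In this primary screen, KB-V1 cells overexpressing P-gp are incubated with library compounds (lowest to highest concentration) for 72 h at 37 degrees C before a luminescent ATP viability read.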
DT40 TDP1 no CPT: qHTS for Inhibitors of human tyrosyl-DNA phosphodiesterase 1 (TDP1): qHTS in cells in absence of CPT; DT40 Tdp1-/- hTDP1 cells, no CPT, ATP luminescence, 48 h; Potency, µM (top dose mostly 46.2 µM), for the others: at the top dose activity change, negative = growth inhibition, usual class: inhibitors; 420,000 compounds, 15% hits; further: nearly all actives have a fitted effect of over 55% in size
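Seeded 400 DT40-hTDP1 cells/well (vehicle DMSO, no 20 nM CPT); pinned compounds; ≥48 hr at 37 °C; CellTiter-Glo luminescence as viability measure.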
KB-3-1 tox: qHTS assay for MDR1-selective chemotherapeutics: Primary screen using the parental adenocarcinoma cell KB-3-1; KB-3-1 viability, CellTiter-Glo ATP luminescence, 72 h; Potency, µM (doses to about 46.1 µM), hits mostly cytotoxic; 400,000 compounds, 1.4% hits; further: nearly all actives have a fitted effect of over 60% in size
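Here the drug-naive KB-3-1 line serves as comparator for MDR sub-line selectivity; cells received compound titrations, 72 h at 37 °C, then CellTiter-Glo readout.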
HT1080NT lethal: qHTS for induction of synthetic lethality in tumor cells producing 2HG: qHTS for the HT-1080-NT fibrosarcoma cell line; HT-1080-NT fibrosarcoma viability, CellTiter-Glo ATP luminescence, 48 h; 360,000 compounds, 1.6% hits; Potency, µM (top dose mostly 46.1 µM), for the others: top-dose activity, negative = less viability, actives largely listed as cytotoxic; AID 686970, 2013;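 further: NT is the 2HG producing partner of a matched IDH1 knockdown line; 0% = DMSO-treated cells and -100% = media-only wells without cells; nearly all actives have a fitted effect of over 55% in size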
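Viability by CellTiter-Glo luminescence after 48 h compound exposure at 37C of HT-1080-NT cells (750/well, RPMI, 5% FBS). % activity scaled between DMSO wells and medium-only wells, then curve-fitted and categorized by curve class.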
TDP1 cell CPT: qHTS for Inhibitors of human tyrosyl-DNA phosphodiesterase 1 (TDP1): qHTS in cells in presence of CPT; 420,000 compounds, 12% hits; chicken DT40 Tdp1-/-;hTDP1 cells + 20 nM CPT, ATP luminescence, 48 h; Potency, µM (highest dose often 46.2 µM), for the others: top-dose activity change, negative = growth inhibition, usual class: inhibitors; further: nearly all actives have a fitted effect of over 55% in size
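Cell growth measured by CellTiter-Glo luminescence after a minimum 48 h, 37 C compound exposure with 20 nM CPT in Tdp1-knockout DT40 cells stably expressing hTDP1, seeded 400/well; qHTS titration format.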
HT1080 IDH1KD tx: qHTS for induction of synthetic lethality in tumor cells producing 2HG: qHTS for the HT-1080-IDH1KD cell line; HT-1080 IDH1 knockdown viability, ATP luminescence, 48 h; Potency, µM (titrated, usually from 46.1 µM), without a hit: top-dose activity, negative = toxicity, hits mostly cytotoxic; 360,000 compounds, 2% hits;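 further: 0% = DMSO wells and -100% = cell-free medium wells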
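Knockdown cells (IDH1KD HT-1080) received compounds 2 h after plating at 750 cells/well and were kept 48 h at 37 °C in 5% FBS RPMI. A CellTiter-Glo luminescence read gave % activity for curve fitting.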
* hit, by the source's call; i = inactive; u = inconclusive; x = no result given. The call rests on the fitted dose curve; in most records, active means well fitted curve in the direction sought with a large enough effect; inconclusive means small, poorly fitted or top-dose-only effect, or another doubt; inactive means no such curve, though single readings can be large; an effect the other way counts as inactive or inconclusive. Unless noted, on the % scale 0 is the no-effect control and ±100 the full control effect; potency means the concentration at half of the fitted maximal effect.

SMILES | KB-V1 MDR tox | DT40 TDP1 no CPT | KB-3-1 tox | HT1080NT lethal | TDP1 cell CPT | HT1080 IDH1KD tx
CN(C)S(=O)(=O)c1ccc(C(=O)OCCn2cnc3c2c(=O)n(C)c(=O)n3C)cc1 | i | u | i | -2% | u | 10%
CCOC(=O)c1c(C)[nH]c(C)c1C(=O)CSc1nc2ccccc2n1CCOC | u | u | i | 5% | u | 2%
CSc1nc2ccccc2n1CC(=O)Nc1cc(C(F)(F)F)ccc1N1CCOCC1 | u | 16µM* | i | -22% | 21µM* | -25%
COCCn1c(=O)c(C)nc2cnc(Oc3cccc(Cl)c3)nc21 | x | -14% | x | x | -27% | x
C[C@H](NC(=O)c1nc[nH]c1C(=O)N[C@@H](CCCCN)C(=O)OC(C)(C)C)C(=O)OCc1ccccc1 | i | -15% | i | 15% | -6% | 17%
CC(=O)OCC1OC(n2c(S)c(C#N)c(-c3ccccc3)c(C#N)c2=O)C(OC(C)=O)C(OC(C)=O)C1OC(C)=O (stereo not given) | i | u | i | -21% | u | u
Cc1cc(C)c(NC(=O)CSc2nnnn2-c2cccnc2)c(C)c1 | i | -4% | i | -5% | 8% | 5%
C=CCOc1nc2c(c(=O)n(C)c(=O)n2C)n1Cc1c(Cl)cccc1Cl | u | 21µM* | i | 15% | u | 2%
CC1CCN(S(=O)(=O)c2ccc3c(c2)N(CC(=O)NCCN(C)C)C(=O)CS3)CC1 | u | 4% | i | x | -16% | x
Cc1c(C(=O)Nc2ccc(F)c(F)c2)oc2ccc(S(=O)(=O)N3CCC4(CC3)OCCO4)cc12 | x | 12µM* | x | x | 13µM* | x
O=C(Nc1ccc(F)c(F)c1)c1ccc(F)c(S(=O)(=O)N2CCC3(CC2)OCCO3)c1 | u | 13µM* | u | u | 16µM* | u
Nc1nonc1-n1nnc(C(=O)N/N=C/c2ccc(OCc3ccc(F)cc3)cc2)c1COc1ccccc1 | i | u | i | 18µM* | u | u
Cc1ccc(-c2csc(NC(=O)c3c(C)noc3C)n2)s1 | i | 4.1µM* | i | -1% | 5.2µM* | u
C=CCN(Cc1ccc(Br)s1)C(=O)c1ccc(OCc2c(C)noc2C)cc1 | i | 16µM* | i | -8% | u | -14%
COc1cc(C(=O)NCCOc2ccc(C)c(C)c2)cc(OC)c1OC | i | -11% | u | 0% | -19% | -21%
Cc1ccc(S(=O)(=O)N2C(c3ccccc3)CC(=O)C3CN(S(=O)(=O)c4ccc(Cl)cc4)C(c4ccccc4)CC32)cc1 (stereo not given) | i | u | i | 9% | u | 17%
CCOC(=O)c1nn(-c2ccc(C)cc2)c(C)c1C(C)=O | i | -1% | i | -4% | -3% | 0%
Cn1nc(C(=O)NCCCN2CCCCC2)c2c1-c1ccccc1SC2 | i | u | i | -2% | u | 4%
CC(CC(=O)N(C)c1c(N)n(Cc2ccccc2)c(=O)[nH]c1=O)c1ccccc1 (stereo not given) | i | -5% | i | 1% | -1% | -4%
CCO[C@H]1OC(C(=O)Nc2ccccc2)=C[C@@H](c2ccc(Br)cc2)[C@@H]1CCCO | i | 18µM* | i | u | 16µM* | u
Cc1cc(NC(=O)CSc2nnc3c(C)cc4c(C)ccc(C)c4n23)no1 | 3.3µM* | 1.5µM* | i | 6.3µM* | 1.2µM* | 6.3µM*
C[C@@H]1CN([C@@H](C)CO)C(=O)c2cc(Br)cnc2O[C@H]1CN(C)C(=O)C1CCCCC1 | i | -19% | i | -5% | -12% | -11%
Clc1ccc(Cl)c(OCCCCN2CCCCC2)c1 | i | u | i | -10% | 18µM* | -19%
Cc1ccc(S(=O)(=O)NCCS(=O)(=O)N2CCN(c3ccccc3)CC2)cc1 | i | u | i | 2% | -22% | -1%
Cc1ccc2nc3[nH]c(=O)[nH]c(=O)c3c(N)c2c1 | u | 8.2µM* | u | 0% | u | -6%
SMILES | KB-V1 MDR tox | DT40 TDP1 no CPT | KB-3-1 tox | HT1080NT lethal | TDP1 cell CPT | HT1080 IDH1KD tx
O=C(c1[nH]ncc1-c1ccccc1)C1CO1 (stereo not given) | i | 13µM* | i | u | 9.2µM* | u
CN(c1ccc(C(=O)N2CCCCC2)cc1)S(=O)(=O)c1ccccc1 | i | 8.2µM* | i | -7% | 13µM* | u
CC1=C/C(=N\NC(=O)c2ccccc2)CC1 | i | 1% | i | 12% | 1% | 0%
CCCCn1c(SCC(=O)Nc2cc(C)on2)nc2cc(S(N)(=O)=O)ccc21 | u | -4% | i | -4% | -14% | -11%
Cc1nc(Nc2ccccc2)sc1C(=O)c1ccc(F)cc1 | i | u | i | -22% | u | -29%
CC(C)CNc1nc(SCC(=O)Nc2ccccc2)nc(N2CCOCC2)n1 | u | u | i | -1% | u | 2%
Cc1nn(Cc2ccccc2)c(C)c1NC(=O)c1cc(-c2cccs2)on1 | 4.1µM* | u | i | -2% | u | u
COc1ccc(NC(=O)Cn2c(=O)n(C(C)C)c(=O)c3oc4ccccc4c32)cc1Cl | x | 16µM* | x | x | u | x
CCc1ccc2nc(N(CCCN(C)C)C(=O)c3ccc(S(=O)(=O)N4CCCc5ccccc54)cc3)sc2c1 | 9.2µM* | u | u | u | u | u
CCOC(=O)N1CCc2c(sc3c2c(=O)n(-c2ccc(CC)cc2)c(=O)n3CC(=O)NCC2CCCO2)C1 (stereo not given) | u | 1.3µM* | u | -5% | 4.6µM* | -7%
COc1ccc(CN2CCCC(CO)(Cc3ccc(F)cc3)C2)c(OC)c1OC (stereo not given) | i | u | i | -10% | 15µM* | -11%
C=CC[C@@H](CC(=O)N(CCO)Cc1ccccc1)C(=O)N[C@H](COC(=O)[C@@H](CC=C)Cc1ccc(F)cc1)C(C)(C)C | i | 13µM* | u | u | 21µM* | u
CCCCn1c(N)c(N(CC(C)C)C(=O)CSc2nnc(-c3ccc(Cl)cc3)o2)c(=O)[nH]c1=O | i | -7% | i | 11% | 11% | 19%
CC(C)CNC(=O)c1ccccc1NC(=O)/C=C/c1cccc([N+](=O)[O-])c1 | i | -7% | i | u | -9% | 3%
Oc1ccc(CN2CCN(Cc3ccccc3)CC2)c2cccnc12 | i | u | u | u | 21µM* | -17%
COc1ccc(S(=O)(=O)Cc2ccc(C(=O)NCc3ccco3)o2)cc1 | i | -7% | i | 2% | -14% | 4%
COc1cccc(NC(=O)Nc2ccc3c(c2)OCO3)c1 | i | 7% | i | 0% | 2% | 0%

Screening results deposited in PubChem BioAssay by National Center for Advancing Translational Sciences (NCATS).
